# Where two headings read alike, the source gives them in different places.
# Key:
# Set-up in all cases: species or system human, MV4-11 + K-562 + COLO205 + SK-N-BE2 + OVCAR-8
# FLT3 = settings: read-out: apparent Kd, n = 1
# FER = settings: read-out: apparent Kd; compound concentrations: 100 nM and 1000 nM (sheet 'Samples'), CATDS: 0.23966612691904199; n = 1
# IGF1R = settings: read-out: apparent Kd; compound concentrations: 100 nM and 1000 nM (sheet 'Samples'), CATDS: 0.234502945323845; n = 1
# INSR = settings: read-out: apparent Kd; compound concentrations: 100 nM and 1000 nM (sheet 'Samples'), CATDS: 0.33480579514984299; n = 1
# JAK2 = settings: read-out: apparent Kd, n = 1
# GRK6 = settings: read-out: apparent Kd; compound concentrations:100 nM and 1000 nM (sheet 'Samples'); n = 1
# MAPK10 = settings: read-out: apparent Kd; compound concentrations:100 nM and 1000 nM (sheet 'Samples'); n = 1
# MAPK9 = settings: read-out: apparent Kd; compound concentrations:100 nM and 1000 nM (sheet 'Samples'); n = 1
# NLK = settings: read-out: apparent Kd; compound concentrations:100 nM and 1000 nM (sheet 'Samples'); n = 1
# FLT4 = settings: read-out: apparent Kd, n = 1
# NQO2 = settings: read-out: apparent Kd; compound concentrations: 100 nM and 1000 nM (sheet 'Samples'), CATDS: 0.45168770198248398; n = 1
# GSK3A = settings: read-out: apparent Kd; compound concentrations:100 nM and 1000 nM (sheet 'Samples'); n = 1
# FGFR1 = settings: read-out: apparent Kd; compound concentrations:100 nM and 1000 nM (sheet 'Samples'); n = 1
# PIK3C2A = settings: read-out: apparent Kd; compound concentrations:100 nM and 1000 nM (sheet 'Samples'); n = 1
# PDGFRB = settings: read-out: apparent Kd; compound concentrations: 100 nM and 1000 nM (sheet 'Samples'), CATDS: 0.22396051882089299; n = 1
# FRK = settings: read-out: apparent Kd, compound concentrations: 100 nM and 1000 nM (sheet 'Samples'), n = 1
# HCK = settings: read-out: apparent Kd, compound concentrations: 100 nM and 1000 nM (sheet 'Samples'), n = 1
# LCK = settings: read-out: apparent Kd, compound concentrations: 100 nM and 1000 nM (sheet 'Samples'), n = 1
# MAP2K5 = settings: read-out: apparent Kd, compound concentrations: 100 nM and 1000 nM (sheet 'Samples'), n = 1
# RIPK3 = settings: read-out: apparent Kd; compound concentrations: 100 nM and 1000 nM (sheet 'Samples'), CATDS: 0.17836354308348701; n = 1
# STK26 = settings: read-out: apparent Kd; compound concentrations: 100 nM and 1000 nM (sheet 'Samples'), CATDS: 0.187537130117577; n = 1
# TTK = settings: read-out: apparent Kd; compound concentrations: 100 nM and 1000 nM (sheet 'Samples'), CATDS: 0.15958246539429699; n = 1
# TTN = settings: read-out: apparent Kd; compound concentrations: 100 nM and 1000 nM (sheet 'Samples'), CATDS: 0.25287309010543901; n = 1
# GAK = settings: read-out: apparent Kd; compound concentrations: 100 nM and 1000 nM (sheet 'Samples'), CATDS: 0.18485172893482499; n = 1
# NUAK1 = settings: read-out: apparent Kd; compound concentrations: 100 nM and 1000 nM (sheet 'Samples'), CATDS: 0.245714515933597; n = 1
# PLK4 = settings: read-out: apparent Kd; compound concentrations: 100 nM and 1000 nM (sheet 'Samples'), CATDS: 0.36168703025704801; n = 1
# PTK2 = settings: read-out: apparent Kd; compound concentrations: 100 nM and 1000 nM (sheet 'Samples'), CATDS: 0.26626379457403998; n = 1
# MYLK3 = settings: read-out: apparent Kd; compound concentrations:100 nM and 1000 nM (sheet 'Samples'); n = 1
# TNIK = settings: read-out: apparent Kd; compound concentrations:100 nM and 1000 nM (sheet 'Samples'); n = 1
# FN3K = settings: read-out: apparent Kd; compound concentrations: 100 nM and 1000 nM (sheet 'Samples'), CATDS: 0.30544658046652101; n = 1
# ROCK1 = settings: read-out: apparent Kd; compound concentrations: 100 nM and 1000 nM (sheet 'Samples'), CATDS: 0.35168740775253199; n = 1
# ROCK2 = settings: read-out: apparent Kd; compound concentrations: 100 nM and 1000 nM (sheet 'Samples'), CATDS: 0.34690050634706199; n = 1
# LYN = settings: read-out: apparent Kd; compound concentrations: 100 nM and 1000 nM (sheet 'Samples'), CATDS: 0.140123988269205; n = 1
# TNK2 = settings: read-out: apparent Kd; compound concentrations: 100 nM and 1000 nM (sheet 'Samples'), CATDS: 0.21718962243178; n = 1
# [1] = compound concentrations: 100 nM and 1000 nM (sheet 'Samples'), CATDS: 1
# [2] = compound concentrations:100 nM and 1000 nM (sheet 'Samples')
smiles,measurement,setting,value
CC(C)c1ccc2c(c1)NC(=O)/C2=N/Nc1ccc(S(N)(=O)=O)cc1 [GW300653X],potency estimated from few doses,FLT3; [1],716 nM
COc1cc2c(cc1Nc1nc(N3CCc4ccccc43)c3cc[nH]c3n1)N(C(=O)CN(C)C)CC2 [GSK2186269A],potency estimated from few doses,FER,915 nM
same,potency estimated from few doses,IGF1R,959 nM
same,potency estimated from few doses,INSR,493 nM
same,potency estimated from few doses,"JAK2; compound concentrations: 100 nM and 1000 nM (sheet 'Samples'), CATDS: 0.21851313363519401",1130 nM
Nc1ncnc2c1ncn2-c1ccc(Cl)cc1 [AH2635],potency estimated from few doses,FLT3; [1],1610 nM
Cn1c(=O)c(Oc2ccc(F)cc2F)cc2cnc(NC3CCOCC3)nc21 [RO3304806-000],potency estimated from few doses,GRK6,1350 nM
same,potency estimated from few doses,JAK2; [2],603 nM
same,potency estimated from few doses,MAPK10,1000 nM
same,potency estimated from few doses,MAPK9,1780 nM
same,potency estimated from few doses,NLK,1620 nM
COc1ccc(-c2nn3ncccc3c2-c2ccnc(Nc3ccc(Cl)c(C(F)(F)F)c3)n2)cc1 [GW829115X],potency estimated from few doses,FLT4; [1],635 nM
Cl.NS(=O)(=O)c1cccc(Nc2cc(-c3ccc(F)cc3)n[nH]2)c1 [GW824645A_PKIS2],potency estimated from few doses,FLT3; [1],342 nM
CN1C(=O)C(c2c[nH]c3ccccc23)=C(c2c[nH]c3ccccc23)C1=O [RO0316045-000],potency estimated from few doses,"FLT4; compound concentrations: 100 nM and 1000 nM (sheet 'Samples'), CATDS: 0.55988503208503904",1370 nM
same,potency estimated from few doses,NQO2,2110 nM
COc1ccc(C2=C(Nc3cccc(C(=O)O)c3)C(=O)NC2=O)cc1 [SB-390765],potency estimated from few doses,GSK3A,82.8 nM
CCS(=O)(=O)c1ccc(OC)c(Nc2ncc(-c3cccc(-c4ccccc4F)c3)o2)c1 [GW678313X],potency estimated from few doses,FLT4; [2],423 nM
COc1cc(OC)cc(-c2cc3cnc(N)nc3nc2NC(=O)NC(C)(C)C)c1 [PFE-PKIS_3],potency estimated from few doses,FGFR1,85.8 nM
same,potency estimated from few doses,FLT4; [2],1380 nM
same,potency estimated from few doses,PIK3C2A,2380 nM
COc1ccccc1Nc1ncc(-c2ccccc2)o1.Cl [GW577921A],potency estimated from few doses,"FLT3; compound concentrations: 100 nM and 1000 nM (sheet 'Samples'), CATDS: 0.90882717599339502",14.3 nM
same,potency estimated from few doses,"JAK2; compound concentrations: 100 nM and 1000 nM (sheet 'Samples'), CATDS: 0.29115403437322901",370 nM
same,potency estimated from few doses,PDGFRB,1080 nM
COc1cc2nccc(Nc3ccc(NC(=O)c4ccc(C)cc4)c(O)c3)c2cc1OC.Cl [GW440132A],potency estimated from few doses,FRK; CATDS: 0.28944129909261102,691 nM
same,potency estimated from few doses,HCK; CATDS: 0.241643180155243,986 nM
same,potency estimated from few doses,LCK; CATDS: 0.30139088079166299,643 nM
same,potency estimated from few doses,MAP2K5; CATDS: 0.19651058590933199,1640 nM
Cc1ccc2c(c1)/C(=N/Nc1ccc(S(N)(=O)=O)cc1)C(=O)N2 [GW275944X],potency estimated from few doses,"FLT3; compound concentrations: 100 nM and 1000 nM (sheet 'Samples'), CATDS: 0.260396984763757",809 nM
same,potency estimated from few doses,RIPK3,1700 nM
same,potency estimated from few doses,STK26,1520 nM
same,potency estimated from few doses,TTK,2270 nM
same,potency estimated from few doses,TTN,851 nM
CCC(=O)Nc1cccc(Oc2nc(Nc3ccc(N4CCN(C)CC4)cc3OC)ncc2Cl)c1 [WZ4003],potency estimated from few doses,GAK,1600 nM
same,potency estimated from few doses,NUAK1,760 nM
same,potency estimated from few doses,PLK4,371 nM
same,potency estimated from few doses,PTK2,643 nM
CCS(=O)(=O)c1ccc(OC)c(Nc2ncc(-c3cccc(OC)c3)o2)c1 [GW580509X],potency estimated from few doses,FLT3; [2],1130 nM
C/C(Nc1ccc(S(N)(=O)=O)cc1)=C1/C(=O)Nc2ccccc21 [GW335962X],potency estimated from few doses,FLT3; [2],524 nM
same,potency estimated from few doses,MYLK3,629 nM
same,potency estimated from few doses,TNIK,2260 nM
NS(=O)(=O)c1cccc(N/C=C2\C(=O)Nc3ccc(S(=O)(=O)Cc4c(Cl)cccc4Cl)cc32)c1 [GSK398099A],potency estimated from few doses,FN3K,2240 nM
same,potency estimated from few doses,ROCK1,1680 nM
same,potency estimated from few doses,ROCK2,1720 nM
Cc1ccc(C(=O)Nc2ccc(Nc3ccnc4cc(-c5ccccn5)ccc34)cc2O)cc1.Cl [GW440146A],potency estimated from few doses,FRK; CATDS: 0.227181560235134,250 nM
same,potency estimated from few doses,HCK; CATDS: 0.17687822419951399,398 nM
same,potency estimated from few doses,LCK; CATDS: 0.18982268752043399,346 nM
same,potency estimated from few doses,LYN,686 nM
same,potency estimated from few doses,MAP2K5; CATDS: 0.111910092443395,1450 nM
same,potency estimated from few doses,TNK2,270 nM

# — paper PMC11062922 (Nature Chemical Biology, 2023)
